In the supplement of paper PMC10849652:
The full data set covers some 8,800 targets. This sample favours those with a hit. About 0.5% of all pairs of compound and target were hits. A number with no mark means an inactive call.

Assays:
Test in all cases: log2 fold change, soluble protein after heating vs DMSO (PISA); higher = thermal stabilisation; K562 lysate, 10 uM; active = over 0.2 and 3.5 SD of the protein, either way, in both replicates (recomputed)
[1] = compound: CN1CC[C@H](c2c(O)cc(O)c3c(=O)cc(-c4ccccc4Cl)oc23)[C@H](O)C1 [alvocidib]
Method in brief: (§1)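 K562 pellets were dounce-homogenised in PBS pH 7.4 containing 1 mM MgCl2, and the crude extract, at 1 mg/mL protein, was exposed to 10 μM compound for 30 min. Aliquots were heated for 3 min across 48°C-58°C, pooled, brought to 0.5% NP-40 at 4°C and spun at 21,000xg for 90 min, with the supernatant taken as soluble protein. TMTpro 16plex LC-MS/MS with equalised channel sums quantified that protein. Values are log-two fold changes in thermal stability relative to solvent controls, taken from duplicates.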

[2] = compound: CN1CCc2c(c3ccccc3n2Cc2ccc(C(=O)NO)cc2)C1 [Tubastatin A]
Method in brief: as §1

[3] = compound: CNC(=O)C1=CC=CC=C1NC2=NC(=NC=C2Cl)NC3=C(C=C(C=C3)N4CCOCC4)OC
Method in brief: as §1

[4] = compound: CNC(=O)c1ccc(Nc2ncc(C(F)(F)F)c(NCc3nccnc3N(C)S(C)(=O)=O)n2)cc1 [defactinib]
Method in brief: as §1

[5] = compound: CNc1nc(-c2ccc3c(N)n[nH]c3c2)cc(N2C[C@@H](C(=O)NC3CCCCC3)CC[C@H]2C)n1
Method in brief: as §1

[6] = compound: COC(=O)N[C@@H](C)CNc1nccc(-c2cn(C(C)C)nc2-c2cc(Cl)cc(NS(C)(=O)=O)c2F)n1 [encorafenib]
Method in brief: as §1

[7] = compound: COC(=O)[C@H](CCSC)NC(=O)C1=C(C=C(C=C1)NC[C@H](CS)N)C2=CC=CC=C2
Method in brief: as §1

[8] = compound: COc1cc(Nc2ncc3c(n2)-c2ccc(Cl)cc2C(c2c(F)cccc2OC)=NC3)ccc1C(=O)O [alisertib]
Method in brief: as §1

[9] = compound: COc1cc2nc(-c3cc(F)ccc3O)nc(N[C@@H]3CNC[C@H]3C(C)(C)O)c2cc1OC
Method in brief: as §1

[10] = compound: COc1cc2ncnc(Nc3ccc(F)c(Cl)c3)c2cc1OCCCN1CCOCC1 [gefitinib]
Method in brief: as §1

[11] = compound: CS(=O)(=O)CCNCc1ccc(-c2ccc3ncnc(Nc4ccc(OCc5cccc(F)c5)c(Cl)c4)c3c2)o1 [lapatinib]
Method in brief: as §1

[12] = compound: CS(=O)(=O)N1CCN(Cc2cc3nc(-c4cccc5[nH]ncc45)nc(N4CCOCC4)c3s2)CC1 [pictilisib]
Method in brief: as §1

[13] = compound: C[C@@H](Oc1cc(-c2cnn(C3CCNCC3)c2)cnc1N)c1c(Cl)ccc(F)c1Cl [crizotinib]
Method in brief: as §1

[14] = compound: C[C@H](C1=CC=C(C=C1)C(=O)NC2=C3C=CNC3=NC=C2)N
Method in brief: as §1

[15] = compound: C[C@H](Nc1ncnc2nc[nH]c12)c1cc2cccc(Cl)c2c(=O)n1-c1ccccc1 [duvelisib]
Method in brief: as §1

[16] = compound: Cc1cc(Nc2cc(CN3CCOCC3)c3nc(C)c(Cc4ccc(Cl)cc4F)n3n2)n[nH]1 [gandotinib]
Method in brief: as §1

[17] = compound: Cc1cc(Nc2cc(N3CCN(C)CC3)nc(Sc3ccc(NC(=O)C4CC4)cc3)n2)n[nH]1 [tozasertib]
Method in brief: as §1

[18] = compound: Cc1ccc(-n2nc(C(C)(C)C)cc2NC(=O)Nc2ccc(OCCN3CCOCC3)c3ccccc23)cc1 [doramapimod]
Method in brief: as §1

[19] = compound: Cc1ccc(NC(=O)c2ccc(CN3CC[C@H](N(C)C)C3)c(C(F)(F)F)c2)cc1Nc1nccc(-c2cncnc2)n1 [bafetinib]
Method in brief: as §1

[20] = compound: Cc1cccc(CC(=O)N2CCc3c2ccc(-c2cn(C)c4ncnc(N)c24)c3F)n1
Method in brief: as §1

UniProt Q8TBX8, sequence (Q8TBX8 whole entry, looked up): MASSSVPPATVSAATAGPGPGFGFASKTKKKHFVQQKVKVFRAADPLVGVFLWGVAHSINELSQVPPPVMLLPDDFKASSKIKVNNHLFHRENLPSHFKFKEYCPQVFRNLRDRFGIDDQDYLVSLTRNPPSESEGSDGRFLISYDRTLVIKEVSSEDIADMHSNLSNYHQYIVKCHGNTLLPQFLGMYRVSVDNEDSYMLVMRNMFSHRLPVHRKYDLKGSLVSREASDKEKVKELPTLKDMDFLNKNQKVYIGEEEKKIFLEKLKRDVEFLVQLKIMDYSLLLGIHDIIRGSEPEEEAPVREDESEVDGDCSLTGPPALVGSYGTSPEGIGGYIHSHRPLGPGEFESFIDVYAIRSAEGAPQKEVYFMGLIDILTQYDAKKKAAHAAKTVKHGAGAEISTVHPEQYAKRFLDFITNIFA
UniProt Q12972, sequence (Q12972 whole entry, looked up): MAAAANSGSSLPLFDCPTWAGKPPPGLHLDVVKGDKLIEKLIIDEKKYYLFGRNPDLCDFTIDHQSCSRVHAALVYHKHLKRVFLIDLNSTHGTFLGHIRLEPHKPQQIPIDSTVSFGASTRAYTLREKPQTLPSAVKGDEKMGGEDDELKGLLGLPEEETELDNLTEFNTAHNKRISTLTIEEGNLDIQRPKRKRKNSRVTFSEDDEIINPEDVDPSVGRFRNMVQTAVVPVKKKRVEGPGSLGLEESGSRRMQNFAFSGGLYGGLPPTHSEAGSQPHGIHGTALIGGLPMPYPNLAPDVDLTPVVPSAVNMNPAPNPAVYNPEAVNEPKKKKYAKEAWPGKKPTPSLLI
UniProt O43175, sequence (O43175 whole entry, looked up): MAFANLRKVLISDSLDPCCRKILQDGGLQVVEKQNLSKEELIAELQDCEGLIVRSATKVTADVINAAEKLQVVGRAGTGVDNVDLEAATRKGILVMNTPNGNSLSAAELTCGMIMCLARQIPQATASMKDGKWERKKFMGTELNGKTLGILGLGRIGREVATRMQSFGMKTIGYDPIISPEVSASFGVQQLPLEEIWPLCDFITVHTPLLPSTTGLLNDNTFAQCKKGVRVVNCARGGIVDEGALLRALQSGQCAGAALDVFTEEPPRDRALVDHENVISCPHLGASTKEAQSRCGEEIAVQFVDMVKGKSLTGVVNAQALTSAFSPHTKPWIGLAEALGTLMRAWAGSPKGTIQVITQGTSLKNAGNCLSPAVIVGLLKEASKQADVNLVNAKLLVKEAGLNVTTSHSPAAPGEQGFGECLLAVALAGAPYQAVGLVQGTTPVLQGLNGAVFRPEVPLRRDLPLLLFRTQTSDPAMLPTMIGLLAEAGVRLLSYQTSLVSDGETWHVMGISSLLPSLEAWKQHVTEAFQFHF
UniProt Q53EL6, sequence (Q53EL6 whole entry, looked up): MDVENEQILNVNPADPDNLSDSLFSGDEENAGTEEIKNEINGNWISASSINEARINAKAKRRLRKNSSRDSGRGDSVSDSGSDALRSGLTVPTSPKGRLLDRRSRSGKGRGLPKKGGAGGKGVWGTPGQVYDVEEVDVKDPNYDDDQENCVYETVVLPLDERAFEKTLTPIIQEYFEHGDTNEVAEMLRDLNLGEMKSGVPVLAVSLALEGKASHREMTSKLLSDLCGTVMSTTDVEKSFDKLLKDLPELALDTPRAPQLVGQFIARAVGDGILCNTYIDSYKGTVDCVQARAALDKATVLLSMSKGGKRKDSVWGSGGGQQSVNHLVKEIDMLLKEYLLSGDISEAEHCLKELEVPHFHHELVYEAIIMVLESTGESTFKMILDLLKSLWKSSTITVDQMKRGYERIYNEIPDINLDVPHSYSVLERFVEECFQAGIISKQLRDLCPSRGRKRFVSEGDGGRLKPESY
UniProt Q9H2H8, sequence (Q9H2H8 whole entry, looked up): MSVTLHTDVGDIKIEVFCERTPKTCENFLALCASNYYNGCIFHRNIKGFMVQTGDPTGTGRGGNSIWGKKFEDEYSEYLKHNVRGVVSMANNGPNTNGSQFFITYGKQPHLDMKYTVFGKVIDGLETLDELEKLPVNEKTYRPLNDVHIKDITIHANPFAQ

| Target | log2 fold change [1] | log2 fold change [2] | log2 fold change [3] | log2 fold change [4] | log2 fold change [5] | log2 fold change [6] | log2 fold change [7] | log2 fold change [8] | log2 fold change [9] | log2 fold change [10] | log2 fold change [11] | log2 fold change [12] | log2 fold change [13] | log2 fold change [14] | log2 fold change [15] | log2 fold change [16] | log2 fold change [17] | log2 fold change [18] | log2 fold change [19] | log2 fold change [20] |
| --- | --- | --- | --- | --- | --- | --- | --- | --- | --- | --- | --- | --- | --- | --- | --- | --- | --- | --- | --- | --- |
| PIP4K2C (UniProt Q8TBX8) | 0.47 (active) | 0.022 | 0.125 | 0.092 | -0.07 | 0.139 | -0.085 | 0.013 | 0.104 | 0.083 | -0.043 | 0.063 | -0.036 | -0.128 | 0.033 | 0.109 | -0.06 | 0.006 | 0.664 (active) | -0.032 |
| POLR2G (UniProt P62487) | -0.034 | 0.012 | 0.038 | 0.027 | 0.019 | 0.007 | -0.032 | 0.016 | 0.017 | -0.01 | -0.001 | -0.048 | 0.016 | -0.04 | 0.03 | -0.002 | -0.04 | -0.011 | 0.004 | -0.006 |
| PHGDH (UniProt O43175) | 0.028 | -0.415 (active) | -0.081 | 0.022 | 0.018 | 0.006 | -0.439 (active) | 0.004 | 0.006 | -0.016 | -0.053 | 0.005 | 0 | 0.076 | 0 | -0.071 | 0.019 | -0.039 | 0.032 | -0.055 |
| PRKACA (UniProt P17612) | -0.118 | 0.008 | 0.034 | 0.177 | 0.082 | -0.052 | -0.059 | 0.027 | 0.558 (active) | -0.01 | -0.008 | -0.012 | 0.022 | -0.159 | -0.059 | 0.115 | -0.12 | -0.113 | -0.073 | 0.151 |
| PPP1R8 (UniProt Q12972) | -0.095 | 0.028 | -0.025 | -0.003 | 0.044 | 0.028 | -0.049 | 0.022 | -0.012 | -0.05 | 0.025 | -0.008 | 0.021 | -0.236 | -0.035 | 0.108 | -0.014 | -0.011 | -0.01 | 0.091 |
| PPIL3 (UniProt Q9H2H8) | -0.105 | -0.044 | 0 | -0.115 | 0.012 | 0.011 | 0.008 | -0.033 | 0.018 | -0.02 | 0.05 | -0.062 | 0.079 | -0.115 | -0.009 | 0.084 | -0.019 | 0 | -0.037 | 0.08 |
| PCBP2 (UniProt H3BRU6) | 0.033 | -0.116 | 0.082 | 0.061 | 0.018 | 0.04 | 0.017 | -0.023 | 0.072 | -0.145 | 0.116 | -0.021 | -0.04 | 0.044 | 0.028 | 0.01 | -0.112 | -0.119 | 0.079 | -0.041 |
| PDCD4 (UniProt Q53EL6) | 0.01 | -0.033 | 0.017 | 0.002 | 0.019 | 0.019 | -0.034 | -0.005 | 0.015 | -0.003 | -0.026 | -0.003 | -0.055 | -0.051 | -0.022 | 0.009 | -0.002 | 0.011 | -0.038 | 0.062 |
